In the library only some 1.3% were active in any assay of this set; here they are far more common.
EPAC2 ag: qHTS for Agonist of cAMP-regulated guanine nucleotide exchange factor 4 (EPAC2): primary screen | EPAC2 activation, biochemical qHTS; response scale: 100% = 6.5 mM cAMP response | 0.079% of 360,000 active | Potency, µM (highest dose often 154 µM), inactives show at the top dose activation, usual class: activators | Rap guanine nucleotide exchange factor 4 (Homo sapiens), Q8WZA2; note: nearly all actives have a fitted effect of over 50% in size
Target sequence (Q8WZA2 whole entry, looked up): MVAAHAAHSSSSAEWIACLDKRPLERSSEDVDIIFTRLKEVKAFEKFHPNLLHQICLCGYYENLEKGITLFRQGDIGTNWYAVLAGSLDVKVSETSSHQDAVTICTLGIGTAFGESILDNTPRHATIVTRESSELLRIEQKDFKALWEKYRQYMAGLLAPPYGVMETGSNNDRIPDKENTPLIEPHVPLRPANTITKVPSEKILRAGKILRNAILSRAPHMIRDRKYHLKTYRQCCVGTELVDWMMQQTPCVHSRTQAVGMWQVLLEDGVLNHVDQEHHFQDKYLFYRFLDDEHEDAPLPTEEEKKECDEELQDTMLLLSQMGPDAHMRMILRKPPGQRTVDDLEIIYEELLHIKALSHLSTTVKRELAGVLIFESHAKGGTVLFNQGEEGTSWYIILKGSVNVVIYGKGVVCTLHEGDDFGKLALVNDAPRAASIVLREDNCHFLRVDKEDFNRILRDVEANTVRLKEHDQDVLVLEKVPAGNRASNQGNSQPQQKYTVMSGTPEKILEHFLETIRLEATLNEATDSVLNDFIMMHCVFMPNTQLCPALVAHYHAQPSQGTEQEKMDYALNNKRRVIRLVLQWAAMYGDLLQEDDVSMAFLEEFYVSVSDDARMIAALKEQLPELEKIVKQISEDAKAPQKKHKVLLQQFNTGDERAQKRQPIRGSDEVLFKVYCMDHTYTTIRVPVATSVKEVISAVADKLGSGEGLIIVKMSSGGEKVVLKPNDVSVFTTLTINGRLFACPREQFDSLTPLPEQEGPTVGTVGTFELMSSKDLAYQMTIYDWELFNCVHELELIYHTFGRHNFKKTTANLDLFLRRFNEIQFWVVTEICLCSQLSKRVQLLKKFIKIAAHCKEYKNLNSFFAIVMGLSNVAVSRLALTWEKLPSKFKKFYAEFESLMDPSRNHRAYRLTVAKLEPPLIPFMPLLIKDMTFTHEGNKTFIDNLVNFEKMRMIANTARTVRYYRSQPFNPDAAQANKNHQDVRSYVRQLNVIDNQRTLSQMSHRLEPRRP
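Readout is BODIPY fluorescence (480 nm excitation, 540 nm emission), which falls as labeled GDP is exchanged off Rap1B. EPAC2 at 100 nM acted on 250 nM RAP1B-BODIPY-GDP with 50 uM GDP present.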
EPAC1 ag: qHTS for Agonist of cAMP-regulated guanine nucleotide exchange factor 3 (EPAC1): primary screen; Rap guanine nucleotide exchange factor 3 (Homo sapiens), O95398; EPAC1 agonist qHTS, biochemical assay; response scale: 100% = response to 6.5 mM cAMP; Potency, µM (titrated, usually from 154 µM), without a hit: at the top dose activation, usual class: activators; 0.073% of 360,000 active; note: nearly all actives have a fitted effect of over 60% in size
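EPAC1 100 nM, Rap1B–BODIPY-GDP 250 nM, unlabeled GDP 50 uM; compound titration; 5 min RT; kinetic read ex480/em540 at 5-min intervals ×30 min; data normalized to 6.5 mM cAMP agonist control.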
EPAC2 antagonist: qHTS for Antagonist of cAMP-regulated guanine nucleotide exchange factor 2 (EPAC2): primary screen | Rap guanine nucleotide exchange factor 4 (Homo sapiens), Q8WZA2 | EPAC2 GEF exchange of Rap1B-BODIPY-GDP, fluorescence | Potency, µM (series often up to 114 µM), inactives show top-dose activity, negative = inhibition, actives largely listed as inhibitors | 0.18% of 360,000 active; note: % is set by controls: 0 for no effect and ±100 for the full control effect; nearly all actives have a fitted effect of over 45% in size
EPAC1 antagonist: qHTS for Antagonist of cAMP-regulated guanine nucleotide exchange factor 3 (EPAC1): primary screen; EPAC1 GEF assay, Rap1b-BODIPY-GDP exchange fluorescence; Potency, µM (top dose mostly 115 µM), without a hit: at the highest dose activity change, negative = inhibition, most hits filed as inhibitors; 0.14% of 360,000 active; Rap guanine nucleotide exchange factor 3 (Homo sapiens), O95398;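 note: plate controls were vehicle for no effect and positive control for full effect; nearly all actives have a fitted effect of over 50% in size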
USP1 inh: Inhibitors of USP1/UAF1: Primary Screen. recombinant USP1/UAF1, Ub-Rhodamine cleavage fluorescence. Potency, µM (top dose mostly 57.1 µM), without a hit: top-dose activity change, negative = inhibition, hits mostly inhibitors. 0.23% of 390,000 active. AID 743255, 2014; note: % is set by controls: 0 for no effect and ±100 for the full control effect; nearly all actives have a fitted effect of over 60% in size
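High-throughput fluorogenic screen: 1nM USP1/UAF1 complex, Ub-Rho substrate 150nM final, 50mM HEPES pH 7.8 with 0.5mM EDTA, 0.1 mg/ml BSA, 1mM TCEP and 0.01% Tween-20.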
ALOX12 inh: Primary qHTS assay for inhibitors of human arachidonate 12S-lipoxygenase (ALOX12): Round 2 | purified 12hLO, xylenol orange hydroperoxide absorbance | 1.1% of 580,000 active | Polyunsaturated fatty acid lipoxygenase ALOX12 (Homo sapiens), P18054 | Potency, µM (titrated, usually from 108 µM), for inactives: at the highest dose activity change, negative = inhibition, most hits filed as inhibitors; note: % is set by controls: 0 for no effect and ±100 for the full control effect
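Hydroperoxide product was detected by ferrous iron/xylenol orange as the 573 to 405 nm absorbance ratio. Arachidonic acid at 40 uM (final) was turned over for 30 min at room temperature by 150 nM human 12hLO, pH 7.0 Hepes buffer, after 15 min compound preincubation.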
The depositor's hits bear a star; ! = not confirmed by another sample; [ ] = another dose, or the depositor's remark. Calls come from the whole dose curve; as a rule, active = well fitted curve in the direction sought with a large enough effect; inconclusive = small, poorly fitted or top-dose-only effect, or another doubt; inactive = no such curve, though single readings can be large; an effect the other way counts as inactive or inconclusive. Potency is the fitted concentration of half-maximal effect.

Screening C=CCNc1oc(/C=C/c2cccs2)nc1C#N returned ALOX12 inh 18µM*.
Cc1ccccc1CN1CCC(N(C)Cc2ccccc2)CC1 was read as ALOX12 inh 0.56µM*.
Screening COc1cc(C(=O)NC(=S)N2CCCCCC2)cc(OC)c1OC returned EPAC2 ag 7%, EPAC1 ag 0%, EPAC2 antagonist 3%, EPAC1 antagonist 8%, USP1 inh 6% and ALOX12 inh -9%.
Screening COc1ccccc1C1CC(c2ccc(Br)cc2)=NN1CN1C(=O)C(=O)c2ccccc21 (centres undefined) returned ALOX12 inh -17%.
For CCN(CC)S(=O)(=O)c1ccc(Oc2ccc3ccccc3c2)nc1 the results were ALOX12 inh -2%.
For CCC/C=N/Nc1nc2ccccc2s1 the results were EPAC2 ag 4%, EPAC1 ag -5%, EPAC2 antagonist -22%, EPAC1 antagonist -1%, USP1 inh -15% and ALOX12 inh 40µM*.
Screening COc1ccc2nc(NC(=O)c3cc(=O)c4ccccc4o3)sc2c1 returned USP1 inh inconclusive and ALOX12 inh -19%.
For O=C(NC12CC3CC(CC(C3)C1)C2)c1ccc(Cl)cc1 the results were ALOX12 inh 0%.
Screening COc1cc(C2C(C(=O)c3ccc(C)o3)=C(O)C(=O)N2c2cc(C)on2)ccc1OCc1ccccc1 (centres undefined) returned EPAC2 ag -6%, EPAC1 ag 0%, EPAC2 antagonist -5%, EPAC1 antagonist -7%, USP1 inh 4% and ALOX12 inh inconclusive.
Screening O=C(O)c1ccc(COc2ccccc2/C=C2/NC(=O)N(c3cccc(Cl)c3)C2=O)cc1 returned EPAC2 ag 20%, EPAC1 ag 89µM*, EPAC2 antagonist inconclusive, EPAC1 antagonist inconclusive, USP1 inh 10% and ALOX12 inh -29%.
Screening Cc1ccc(-c2cc(C(=O)O)c3cc(Br)ccc3n2)o1 returned EPAC2 ag -5%, EPAC1 ag -2%, EPAC2 antagonist 6%, EPAC1 antagonist -10%, USP1 inh -24% and ALOX12 inh 16µM*.
For CN(C)c1ncccc1CNC(=O)c1ccc2c(c1)CCC(=O)N2 the results were ALOX12 inh 19%.
CC[n+]1c(/C=C/C=C/N(C(C)=O)c2ccccc2)sc2cc(OC)ccc21 was read as EPAC2 ag inconclusive, EPAC1 ag 100µM*, EPAC2 antagonist 46%, EPAC1 antagonist 141%, USP1 inh 28µM* and ALOX12 inh inconclusive.
`COc1ccccc1CNc1ncnc2cc(Cl)ccc12` gave EPAC2 ag 0%, EPAC1 ag -1%, EPAC2 antagonist 0%, EPAC1 antagonist 6%, USP1 inh -21% and ALOX12 inh -3%.
CCC1(N2CCN(S(=O)(=O)c3ccc4c(c3)CCCC4)CC2)CCN(C(=O)C(C)C)C1 (centres undefined) was read as ALOX12 inh 22µM*.
O=C(Cc1ccc2c(c1)OCCCO2)NC1CCCc2c1[nH]c1ccccc21 (centres undefined) was read as ALOX12 inh 50µM*.
Cc1cc(NC(=O)CCc2ncc(-c3ccc(F)cc3F)o2)no1 was read as ALOX12 inh -17%.
Oc1ccc(Nc2nc(-c3ccccc3F)nc3ccccc23)cc1 was read as EPAC2 ag 12%, EPAC1 ag -3%, EPAC2 antagonist 6%, EPAC1 antagonist 9%, USP1 inh -24% and ALOX12 inh 18µM*!.
Screening CC(C)NC(=S)N/N=C/c1sc(N2CCCCC2)nc1-c1cccs1 returned EPAC2 ag 14%, EPAC1 ag 3%, EPAC2 antagonist 7%, EPAC1 antagonist 16%, USP1 inh inconclusive and ALOX12 inh 35µM*.
Screening O=c1[nH]ncc2c3ccccc3n(Cc3ccc(F)cc3)c12 returned EPAC2 ag -8%, EPAC1 ag 0%, EPAC2 antagonist 6%, EPAC1 antagonist 4%, USP1 inh -5% and ALOX12 inh 34%.
CSc1ccc(C(C)NC(=O)c2cccc(F)c2)cc1 (centres undefined) was read as ALOX12 inh -2%.
Screening CC(=O)NC1(C)CCN(Cc2cnc(-c3cccc(C(F)(F)F)c3)s2)CC1 returned ALOX12 inh 28µM*.
For NC(=S)N/N=C/c1ccc(-c2ccc([N+](=O)[O-])cc2)o1 the results were EPAC2 ag 7%, EPAC1 ag 1%, EPAC2 antagonist -1%, EPAC1 antagonist 3%, USP1 inh -16% and ALOX12 inh 32µM*.
COc1cc(C(=O)/C=C/c2cccs2)ccc1OCC(=O)O was read as ALOX12 inh 9%.
Screening COc1ccc(/C=C/C(=O)Oc2ccc(OC)cc2)cc1 returned ALOX12 inh -5%.
For CCOC(=O)C(=NC1CCCCC1)NNc1cccc(C(F)(F)F)c1 the results were EPAC2 ag -1%, EPAC1 ag -6%, EPAC2 antagonist -29%, EPAC1 antagonist -8%, USP1 inh -12% and ALOX12 inh 50µM*.

Assay outcomes as filed in PubChem.
